Active and inactive are the calls of the source. Rule for the calls: active = hit-call score of the fitted dose curve at least 0.9, where 1 is the maximum; inactive = score below 0.9.

The nature of this experiment: CCTE_Padilla_ZF_Score.Swim_bladder: CCTE's 144 Hour Post-fertilization zebrafish Assay Score for Swim Bladder Malformation, Padilla Lab (AID 2284408). On the procedure:
CCTE_Padilla_ZF_Phenotype_Score is a whole embryo, multiplexed assay using zebrafish ova exposed for 144 hours post fertilization on a 96-well plate.CCTE_Padilla_ZF_Score.Swim_bladder is one of one assay component(s) measured or calculated from the CCTE_Padilla_ZF_Phenotype_Score assay. It is designed to make measurements of zebrafish development as detected with brightfield microscopy of developing zebrafish embryos.Data from the assay component CCTE_Padilla_ZF_Score.Swim_bladder was analyzed into 1 assay endpoints. This assay endpoint, CCTE_Padilla_ZF_Score.Swim_bladder, was analyzed in the positive analysis fitting direction relative to DMSO as the negative control and baseline of activity. Using a type of viability reporter, gain-of-signal activity can be used to understand changes in developmentals as they relate to the whole embryo. To generalize the intended target to other relatable targets, this assay endpoint is annotated to the zebrafish development intended target family, where the subfamily is swim bladder morphogenesis.
Zebrafish husbandry: Wild type adult zebrafish (Danio rerio; undefined outbred stock obtained from Aquatic Research Organisms, Hampton, NH, 03842) were housed in an AAALAC-approved animal facility at 28C with a 14:10 h light: dark cycle (lights on at 08:30 h). Adult fish (2-3 females per male; density = 15-20 adults per tank) were kept in one of several 9-liter (L) flow-through colony tanks (Aquaneering Inc., San Diego, CA). All adults in a colony tank were placed in a 2 L (static) breeding tank (Aquatic Habitats, Apopka, FL) one hour prior to light onset. Typically, adults from two to three colony tanks were mated on the same day. Two hours after light onset the adults were returned to the colony tank. All embryos were gathered from each breeder tank, pooled, and placed in a 28C water bath for 2 h, followed by two washes with 0.06% bleach (v/v) in 10% Hanks' Balanced Salt Solution (13.7 mM NaCl 0.54 mM KCl, 25 uM Na2HPO4, 130 uM CaCl2 100 um MgSO4 and 420 um NaHCO3,), hereafter referred to as Hanks' solution, for 5 min in order to remove any residual bacteria or fungi. Immediately following washing, the embryos were examined, and healthy embryos were separated from dead or unfertilized eggs and moved into fresh Hanks'. Chemical exposures: Zebrafish embryos were exposed in 96-well plates. Between 6- and 8-hours post fertilization (hpf), healthy embryos (with chorions) were transferred, one embryo per well, into 96 well (0.5 mL) microtiter plates (Cell Culture-Treated, Flat-Bottom Microplate 96 well [Corning Costar, Kennebunk, ME; Cat 09-761-145]) filled with 200 uL of Hanks' solution. A random number generator was used to assign the order in which the rows of embryos were plated in 96 well plates each week. After plating, the embryos were dosed with 0.8 uL of the chemical dosing solution then immediately sealed with AlumaSeal II (Excel Scientific Inc, Victorville, CA) to prevent volatilization of the chemicals, and then placed in a leakproof secondary container. These containers were placed in an incubator maintained on a 14:10 h light: dark cycle at 26C for rearing. On 5 dpf, live larvae were gently moved out of the plate with test chemicals and into a new 96 well mesh plate (Millipore Corp., Bedford, MA) with just the Hanks' solution. Once within the mesh well plate, the animals were rinsed with 400 uL of fresh Hanks' three times, and then the plates were covered with a non-adhesive material (Microseal A, BioRad, Hercules, CA), plate lid added, and then plate sides wrapped in Parafilm (PM992, Bermis Company, Neenah, WI), and returned to the incubator. […]
`C=CC(=O)OCC(F)(F)C(F)F`: the result was inactive.

For the molecule `O=C(O)C(F)(F)OC(F)(F)C(F)(F)OC(F)(F)C(=O)O`, the outcome was inactive.

Turning to `OCC(F)(F)OC(F)(F)C(F)(F)OC(F)(F)C(F)(F)OC(F)(F)CO`, the call was inactive.

On to `FC(F)(F)C(F)(C(F)(F)F)C(F)(F)C(F)(F)CC1CO1` (centres undefined), for which the molecule was called inactive.

As to `CC(O)C(F)(F)C(F)(F)F` (centres undefined), the molecule was classed as inactive.

As to `OCC(F)(F)OC(F)(F)C(F)(F)OC(F)(F)CO`, the molecule was called inactive.

On to `O=C(O)C=CC(F)(C(F)(F)F)C(F)(F)F`, for which the outcome was inactive.

In the case of `OCC(F)(F)OC(F)(F)C(F)(F)OC(F)(F)C(F)(F)OC(F)(F)F`, the AC50 was 27.5 µM (active).

Consider `NC(=O)C(F)(F)C(F)(F)F`, for which the call was inactive.

Regarding `O=C(O)C(F)(F)OC(F)(F)C(F)(F)OC(F)(F)F`, the call was inactive.

As to `COC(=O)C(F)(F)C(F)(F)OC(F)(C(F)(F)F)C(F)(F)OC(F)=C(F)F` (centres undefined), the outcome was inactive.

With `O=C(O)C(F)(F)C(F)(F)C(=O)O`, the call was inactive.

Turning to `O=S(=O)(F)C(F)(F)C(F)(F)C(F)(F)C(F)(F)C(F)(F)C(F)(F)C(F)(F)C(F)(F)F`, the call was inactive.

Take `O=C(O)C(F)(OC(F)(F)C(F)(F)C(F)(F)F)C(F)(F)F` (centres undefined): the outcome was inactive.

What is called AC50 is the concentration giving half of the maximal activity seen.
